Rows were chosen to be rich in hits. Some 11% of all compounds tested hit in one or more screens of this group.
L3MBTL1 inh = inhibitors of human L3MBTL1. AlphaScreen L3MBTL1–H3K9me1 peptide binding. Potency, µM (doses to about 57.1 µM), hits mostly inhibitors. hit rate 0.66% among 230,000. AID 485360; note: nearly all actives have a fitted effect of over 60% in size
Target sequence (Q9Y468 whole entry, looked up): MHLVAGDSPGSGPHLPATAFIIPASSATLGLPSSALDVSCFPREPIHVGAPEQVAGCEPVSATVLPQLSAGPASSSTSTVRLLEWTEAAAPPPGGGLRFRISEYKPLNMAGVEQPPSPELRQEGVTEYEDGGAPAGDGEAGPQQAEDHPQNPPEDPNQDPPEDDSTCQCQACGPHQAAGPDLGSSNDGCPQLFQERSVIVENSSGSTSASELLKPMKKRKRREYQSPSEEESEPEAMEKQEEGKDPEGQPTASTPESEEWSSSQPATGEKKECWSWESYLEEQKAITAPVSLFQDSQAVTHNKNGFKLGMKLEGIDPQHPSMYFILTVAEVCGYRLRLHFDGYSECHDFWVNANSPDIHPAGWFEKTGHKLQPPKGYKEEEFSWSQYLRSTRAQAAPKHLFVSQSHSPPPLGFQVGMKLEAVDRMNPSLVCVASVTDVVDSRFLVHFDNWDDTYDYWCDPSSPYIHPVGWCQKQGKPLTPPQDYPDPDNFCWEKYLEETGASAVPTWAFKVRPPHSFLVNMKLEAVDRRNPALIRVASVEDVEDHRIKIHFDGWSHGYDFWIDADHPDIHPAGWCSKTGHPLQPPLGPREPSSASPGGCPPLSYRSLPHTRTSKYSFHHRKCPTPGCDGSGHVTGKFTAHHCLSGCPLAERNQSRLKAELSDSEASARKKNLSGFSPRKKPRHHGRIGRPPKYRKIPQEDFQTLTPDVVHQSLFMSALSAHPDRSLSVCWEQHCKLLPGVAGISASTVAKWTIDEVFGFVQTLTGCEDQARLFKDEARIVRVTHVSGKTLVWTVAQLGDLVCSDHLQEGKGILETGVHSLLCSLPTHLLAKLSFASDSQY
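First, the protein-peptide complex forms for 30 min at room temperature (L3MBTL1 50 nM, biotinylated H3K9me1 peptide 75 nM). Next, compounds are pin-transferred and incubated 30 min. Finally, AlphaScreen beads are added and read after 30 min.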
G9a block = inhibitors of human histone lysine methyltransferase G9a; Potency, µM (top dose mostly 102 µM), hits mostly inhibitors; hit rate 8.8% among 350,000; AID 504332; G9a H3K9 monomethylation, AlphaScreen, 2 h; Q96KQ7; note: nearly all actives have a fitted effect of over 75% in size
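AlphaScreen read-out: biotin-H3K9 peptide (500 nM) methylation by 20 nM enzyme with 20 uM SAM, 2 h at room temperature after 15 min compound preincubation; anti-monomethyl H3K9 antibody plus donor/acceptor beads, 10 min dark.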
BAZ2B inh = inhibitors of human BAZ2B bromodomain; Q9UIF8; AlphaScreen BAZ2B-H3K14Ac peptide displacement; Potency, µM (doses to about 114 µM), most hits filed as inhibitors; hit rate 4.4% among 360,000; note: nearly all actives have a fitted effect of over 60% in size
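BAZ2B (50 nM) with biotin-H3(5-23)K14Ac peptide (50 nM) in PBS pH 7.4, 0.01% Tween-20, preformed 30 min, then compound 30 min at room temperature; top concentration 110uM. AlphaScreen streptavidin donor/nickel chelate acceptor beads (10 ug/mL final), 20 min dark, signal read.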
JMJD2A Tudor = inhibitors of human JMJD2A Tudor domain; O75164; AlphaScreen JMJD2A-Tudor / H3K4me3 peptide binding; Potency, µM (highest dose often 114 µM), usual class: inhibitors; hit rate 4.4% among 390,000; note: nearly all actives have a fitted effect of over 50% in size
HP1b binding inh = inhibitors of HP1-beta chromodomain binding to methylated histone tails. P83916. AlphaScreen HP1-beta / biotin-H3K9me3 peptide binding. Potency, µM (series often up to 114 µM), actives largely listed as inhibitors. hit rate 0.56% among 390,000. AID 540317; note: nearly all actives have a fitted effect of over 70% in size
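Compound inhibition of the preformed complex between 50 nM HP1-beta and 50 nM biotinylated H3K9me3 peptide was read by AlphaScreen. Buffer was PBS pH 7.4 with 0.01% Tween-20. Incubations ran 30 min at room temperature, with 10 ug/mL donor/acceptor beads.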
Numbers stand for hits; 0 = inactive; ? = inconclusive; - = not tested or not shown; [ ] = dose if it differs, or a comment. Calls come from the whole dose curve; as a rule, active = well fitted inhibition curve with a large enough effect; inconclusive = small, poorly fitted or top-dose-only effect; inactive = no such curve, though single readings can be large or run the other way.

SMILES | L3MBTL1 inh | G9a block | BAZ2B inh | JMJD2A Tudor | HP1b binding inh
O=C1Cc2cc(NS(=O)(=O)c3ccc([N+](=O)[O-])cc3)cc3c2N1CCC3 | 0 | 45µM | 0 | 0 | 0
CCOc1ccc(-n2cc(-c3ccc(OC)c(OC)c3)[nH]c2=S)cc1 | - | 2.5µM | - | 11µM | ?
Cc1ccc(-n2c(O)c(C=NCc3ccccn3)c3ccccc3c2=O)cc1 | 0 | 0 | 56µM | 0 | 0
CCN(CC)S(=O)(=O)c1ccc(/C=C/C(=O)OCC(=O)NCc2cccs2)cc1 | 0 | 0 | 0 | 0 | 0
O=C(Cc1ncc(C(F)(F)F)cc1Cl)NCc1cccnc1 | - | 0 | 0 | 0 | 0
O=C(COCc1cc(-c2cccs2)on1)Nc1cccc(Cl)c1Cl | - | 0 | 0 | 0 | 0
COc1ccc(C2N=C(Nc3nc4ccccc4o3)NC3=C2C(=O)CC(C)(C)C3)cc1 (stereo not given) | - | - | - | 0 | 0
COc1ccc2nc(NC(=O)C3CCN(S(=O)(=O)c4cccs4)CC3)sc2c1 | - | 0 | 0 | 100µM | 0
CC(=S)/C=C1\Sc2ccccc2N1C | 0 | ? | 50µM | ? | ?
COC(=O)c1ccc(CN2C(=O)c3ccccc3C2=O)cc1 | 0 | 0 | 0 | 0 | 0
Cc1ccc(/C=N/NC(=O)c2cccs2)cc1[N+](=O)[O-] | 0 | 0 | 0 | 0 | 0
CCOC(=O)c1c(C)[nH]c(C)c1C(=O)COC(=O)c1cc2ccccc2cc1OC | 0 | 0 | 0 | ? | 0
CCOC(=O)C1CCCN(C(=O)c2ccc3c(c2)N(Cc2ccc(Cl)cc2)C(=O)c2ccccc2S3=O)C1 (stereo not given) | - | 0 | 0 | 0 | 0
Clc1ccc(OCc2nn3c(C4CCCCC4)nnc3s2)cc1 | 0 | 8.91µM | 0 | 0 | 0
CCCN(CCC)CCNc1c(NC2CCN(C(=O)OCC)CC2)c(=O)c1=O | - | 0 | 0 | 0 | 0
Cc1ccc(N(CCC#N)C(=O)COC(=O)C2=COCCO2)cc1 | 0 | 40µM | 0 | 0 | 0
COc1cccc(-c2ccc3c(N)c(C(=O)NCc4ccc(Cl)cc4)sc3n2)c1 | - | 0 | 0 | 0 | 0
Cn1c(=S)[nH]c2scc(-c3cccs3)c2c1=O | 0 | 10µM | 0 | ? | 0
CCCn1c(SCC(=O)N2CCN(c3ccc(OC)cc3)CC2)nc2c1c(=O)n(C)c(=O)n2C | 0 | 50µM | 0 | 0 | 0
CCOC(=O)Cn1c(=O)n(CC2CCCO2)c2nc(-c3ccc(CC)cc3)nc(C(N)=O)c21 (stereo not given) | - | 0 | 0 | 0 | 0
S=C(NN=Cc1ccccn1)N(Cc1ccccn1)Cc1ccccn1 | - | - | - | 20µM | ?
S=c1nc[nH]c2c1ncn2-c1ccccc1 | - | - | - | 0.63µM | 0
COCCCNCC(O)COc1ccccc1F (stereo not given) | - | 0 | 0 | 1.3µM | ?
CC(C)c1ccc(NC(=O)C2C3C=CC4(CN(Cc5cccnc5)C(=O)C24)O3)cc1 (stereo not given) | 0 | 0 | 0 | 0 | 0
O=C1c2cccc3c(O)ccc(c23)C(=O)N1c1ccc(Cl)cc1 | - | 44.7µM | 0 | 0 | 0
SMILES | L3MBTL1 inh | G9a block | BAZ2B inh | JMJD2A Tudor | HP1b binding inh
CCSc1n[nH]c(=S)s1 | - | 1.4µM | ? | 20µM | ?
C/C(=N\Nc1cc(C(F)(F)F)ccc1Cl)c1ccccc1O | 0 | 0 | 0 | 0 | 0
COc1ccc(-c2noc(-c3nnn(-c4cc(C)ccc4C)c3N)n2)cc1 | - | 0 | 0 | 0 | 0
CC1=CC(c2ccccc2)n2nc(NC(=O)CCCC(=O)O)nc2N1 (stereo not given) | - | 0 | 50.1µM | ? | 0
O=[N+]([O-])c1ccccc1S(=O)(=O)Oc1ccc(C(=S)N2CCOCC2)cc1 | 0 | 28µM | 0 | ? | ?
Cc1ccc(N2C(=O)CC(Sc3nc4ccccc4o3)C2=O)cc1Cl (stereo not given) | 0 | 11.2µM | 0 | ? | 0
NC(=O)CC(NC(=O)c1ccccc1)c1ccc(N2CCCCCCC2)c([N+](=O)[O-])c1 (stereo not given) | 0 | 45µM | ? | 0 | 0
CC12CCC=CC1C(c1ccoc1)N(Cc1ccccc1)C2=O (stereo not given) | - | - | - | 0 | 0
COc1cccc(C(C)NC(=O)Nc2ccccc2Cl)c1 (stereo not given) | 0 | 0 | 0 | 0 | 0
Cc1ccc(NC(=O)c2ccccc2)cc1 | 0 | 0[12.7 µM] | 0 | 0 | 0
COc1cccc(C(=O)NCC(c2ccc(N(C)C)cc2)N2CCCC2)c1OC (stereo not given) | - | ? | 0 | 0 | 0
COc1ccc(C(=O)OCC(=O)NC2CC2)cc1S(=O)(=O)N(C)Cc1ccccc1 | 0 | 50.1µM | 0 | 0 | 0
COc1cc(OC)c2c(C)c(CC(=O)NCc3ccccc3OC)c(=O)oc2c1 | - | 0 | 0 | 0 | 0
COC(=O)c1sc2nc(SCc3ccccc3C)n(N)c(=O)c2c1C | 0 | 0 | 0 | 0 | 0
CN(Cc1ccccc1)C(=O)Cn1c(=O)c2cccn2c2ccc(F)cc21 | - | 0 | 0 | 0 | 0
O=CN/N=C/c1c(O)ccc2ccccc12 | 0 | 0 | 0 | 0 | 0
O=C(CN1CCCCC1)Nc1ccc(F)c(Cl)c1 | 0 | 0 | 0 | 0 | 0
O=C1N=C(O)CN1/N=C\c1ccc(-c2ccc([N+](=O)[O-])cc2)o1 | - | 0[21.5 µM] | - | - | -
COc1ccc(CNc2cc(C)ccc2C)c(OC)c1OC | 0 | ? | 0 | 0 | 0
CCC(=O)OCC(=O)C1(OC(=O)CC)C(C)CC2C3C(Cl)CC4=CC(=O)C=C[C@@]4(C)C3C(O)C[C@@]21C (stereo not given in full) | - | 0[2.33 µM] | - | - | -
CCc1ccc2nc3c(c(C(=O)O)c2c1)CCC3 | ? | 50.1µM | ? | 0 | 0
C[N+]1(CC(=O)OCCCc2ccccc2)CCCC1 | 0 | 10µM | 56.2µM | ? | 0
Cc1cccc(C(=O)NC(=S)N2CCN(C)CC2)c1 | 0 | 79µM | 0 | 0 | 0
Cn1nccc1C(=O)NCc1ccc2c(c1)CCN2C(=O)c1ccc(F)cc1 | - | 0 | 0 | 0 | 0
COc1cccc2[nH]c(C(=O)NN)c(N)c12 | 0 | 50µM | ? | ? | 0
SMILES | L3MBTL1 inh | G9a block | BAZ2B inh | JMJD2A Tudor | HP1b binding inh
COc1ccc(N)cc1NC(=O)CN1CCCC1 | 0 | ? | 0 | 0 | 0
S=C(Nc1ccc(Cl)c(Cl)c1)N1CCCC1 | - | 0 | 0 | 0 | 0
CC(C)(C)C1CCC(=NNS(=O)(=O)c2ccc(Br)cc2)CC1 (stereo not given) | 0 | 7.9µM | 0 | 0 | 0
Fc1cccc(F)c1/C=C/c1ccc2ccccc2n1 | 0 | ? | 0 | 0 | 0
S=C(NCCc1ccccc1)N1CCN(Cc2ccccc2)CC1 | 0 | ? | 56.2µM | 4.47µM | ?
CCn1ccc2cc(S(=O)(=O)N3CCCN(C(=O)Nc4ccccc4F)CC3)ccc21 | - | 0 | 0 | 0 | 0
CCn1c(-c2ccco2)nc2ccccc21 | 0 | 6.3µM | 0 | 0 | 0
COc1ccc(-n2c(=O)c3c4c(sc3n(Cc3ccc(F)cc3)c2=O)CCCC4)c(OC)c1 | - | ? | 0 | 0 | 0
